# About 83,000 compounds went through this panel and 20% of them were active in at least one assay; those are over-represented in the sample as a whole.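 Plates (96-well) were seeded with cells, treated with compound at one concentration, and incubated for 48 hours before percent growth was determined.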 Values without a mark were called inactive. The source made the active and inactive calls. The calls were made as follows: active = growth percent below 10; inactive = the rest.
# Tested on: MDA-MB-468 breast
# Test: NCI-60 one-dose screen, 48 h (100 = growth as untreated, 0 = no growth, -100 = all killed)
# Details: 10 µM unless noted
row,SMILES,growth
1,N=C(N)c1ccc(-c2ccc(-c3ccc(Cl)cc3Cl)s2)cc1,-57.1% (active)
2,O=[N+]([O-])c1ccc(Oc2nc(Nc3ccc(O[C@H]4CO[C@H]5[C@@H]4OC[C@@H]5O)c(Cl)c3)ncc2F)c(Cl)c1,15.8%
3,COc1ccccc1S(=O)(=O)Nc1ccc2c3c(cc(-c4cnn(C)c4)nc13)C(=O)N2C,23.1%
4,Cn1cc(-c2nn3cc(-c4ccncc4)nc3s2)c2cc(F)ccc21,54.6%
5,CSc1nc(O)c(-c2ccccc2)c(=O)[nH]1,99.1%

# Reference: PubChem BioAssay (NCI)
